Data reported in PubChem BioAssay AID1345085 (National Center for Advancing Translational Sciences (NCATS), 2018).
Inconclusive results are not listed. Where a call stands in place of a potency, no number is given. Calls of active or inactive are those of the source. Calls follow the shape of the dose curve; as a rule, active = well fitted cell-killing curve with a large enough effect; inconclusive = small, poorly fitted or top-dose-only effect, or effect the other way; inactive = no such curve, though single readings can be large or run the other way. *1 amine or outer side, *2 acyl side, *3 side chain or, on linkers, in order; H or OH if unused. Where a SMILES comes first, the peptide text is derived from it. Bridges are numbered along the chain shown (N, C = ends). Roman numbers before positions name the chains, in order. [ ]: non-standard residue; d: D form. Actinocin(9to1) = Cc1c2oc3c(C)ccc(C(=O)[*:1])c3nc-2c(C(=O)[*:2])c(N)c1=O; NMeV = CN[C@H](C(=O)O)C(C)C; Sar = CNCC(=O)O

tested on: SKOV3; assay: Confirmatory qHTS for gynecologic anti-cancer compounds from libraries of approved drugs and bioactive compounds; details: gynecologic cancer cell panel viability, ATPlite luminescence, 48 h; series mostly up to 57.6 µM; also: nearly all actives have a fitted effect of over 55% in size
Description: National Center for Advancing Translational Sciences [NCATS] Assay Overview: Chemotherapeutic drug responses vary from cancer to cancer and from patient to patient. These variations could be caused by a number of factors including patient genomic background, tumor mutations, tumor heterogeneity, and aspects of drug treatment. Chemotherapeutic drug resistance is also a common issue and can lead to ineffective treatment and patient death. Here we have profiled the cell killing effects of thousands of compounds to characterize the responses in three gynecological cancers, identify cancer-selective compounds, and understand the diversity of responses to these compounds from pan-cancer suppressors to single cell line selective compounds. In this assay, we screened a 7,914 compound drug library that included approved drug and bioactive compounds in six ovarian, three cervical, and two placental cancer cell lines using the ATPlite assay for cell viability. ATPlite is a luminescence based assay reliant on the conversion of a luciferase substrate to light in the presence of ATP. As a cytotoxic compound will suppress growth and decrease the number of cells, the concentration of ATP will decrease, and less light signal will be detected in the well. Hits were selected from the primary screen for follow-up confirmation. For the confirmation screens, the ovarian cancer cell lines included CAOV-3, SK-OV-3, SW 626, ES-2, PA-1, and TOV-21G. The cervical cancer cell lines included HeLa, Ca Ski, and C-33 A. The placental cancer cell lines included JEG-3 and JAR. HEK 293T cells were used as the control cell line to determine the selectivity index. The ATPlite assay was used to determine the IC50 values.
Assay Protocol Summary: 1,000 cells in 4 uL of media were dispensed into white, solid bottom 1536-well plates using a Multidrop Combi (Thermo Scientific). The Assay plates were incubated for 16 hours at 37 C with 5% CO2 in assay plates, followed by the addition of 23 nL of DMSO or drug dissolved in DMSO. . Each compound was assayed in 11 concentrations (1:3 dilution) from 57.5 uM to 0.977 nM, using the automated Wako 1536 Pin Tool workstation and incubated at 37 C with 5% CO2 48 hours. 4 uL of ATPlite, the ATP monitoring reagent, was then added to the each well of the assay plates using the Multidrop Combi reagent dispenser followed by incubation for 15 minutes at room temperature. The resulting luminescence was measured using the ViewLux plate reader.
Potency is read from the fitted curve at half-maximal effect.

Structure (SMILES)	Potency
O=c1[nH]c(=O)n([C@H]2C[C@H](O)[C@@H](CO)O2)cc1F	inactive
CC(=O)Nc1cccc(-n2c(=O)n(C3CC3)c(=O)c3c(Nc4ccc(I)cc4F)n(C)c(=O)c(C)c32)c1	306 nM (active)
CC(C)Nc1cc(-c2c[nH]c(C(=O)N[C@H](CO)c3cccc(Cl)c3)c2)c(Cl)cn1	inactive
COc1cc2c(c(OC)c1OC)-c1ccc(OC)c(=O)cc1[C@@H](NC(C)=O)CC2	inactive
Cc1csc(NC(=O)c2sc3nc4c(c(C(F)(F)F)c3c2N)CCC4)n1	1530 nM (active)
Cc1cc(Nc2nc(N[C@@H](C)c3ncc(F)cn3)ncc2Cl)n[nH]1	inactive
COc1cc2c(Oc3ccc(-c4cnc(Nc5ccc(F)cc5)n(C)c4=O)cc3F)ccnc2cc1OCCCN1CCOCC1	inactive
Cc1c2oc3c(C)ccc(C(=O)N[C@@H]4C(=O)N[C@H](C(C)C)C(=O)N5CCC[C@H]5C(=O)N(C)CC(=O)N(C)[C@@H](C(C)C)C(=O)O[C@@H]4C)c3nc-2c(C(=O)N[C@@H]2C(=O)N[C@H](C(C)C)C(=O)N3CCC[C@H]3C(=O)N(C)CC(=O)N(C)[C@@H](C(C)C)C(=O)O[C@@H]2C)c(N)c1=O (I: T[dV]P[Sar][NMeV] / II: T[dV]P[Sar][NMeV]; ester I:1-I:C, II:1-II:C; linker I:N-II:N via Actinocin(9to1))	544 nM (active)
NC(=O)c1cnc(-c2ccc(C3(N)CCC3)cc2)c(-c2ccccc2)c1	9680 nM (active)
COc1ccc2cc3[n+](cc2c1OC)CCc1cc2c(cc1-3)OCO2	inactive
CCCCc1oc2ccccc2c1C(=O)c1cc(I)c(OCCN(CC)CC)c(I)c1	70800 nM (active)
CCN[C@H]1C[C@H](C)S(=O)(=O)c2sc(S(N)(=O)=O)cc21	inactive
C[C@]12CCC(=O)C=C1CC[C@@H]1[C@@H]2[C@@H](O)C[C@@]2(C)[C@H]1CC[C@]2(O)C(=O)CO	inactive
c1cc(N[C@@H]2CCNC2)nc(-c2cnc3ccc(-c4cn[nH]c4)cn23)c1	inactive
CC[C@H](CC#N)OC(=O)N[C@@H](C)c1cccc(NC(=O)Nc2ccc(-c3cnco3)c(OC)c2)c1	inactive
CCCc1nn(C)c2c(=O)[nH]c(-c3cc(S(=O)(=O)N4CCN(C)CC4)ccc3OCC)nc12	inactive
Cc1cnc(Nc2ccc(F)cc2Cl)nc1-c1c[nH]c(C(=O)NC(CO)c2cccc(Cl)c2)c1 (stereo not given)	inactive
COc1ccc(OC)c(-c2nnc3ccc(-c4ccc(OC)c(O[C@@H]5CCOC5)c4)nn23)c1	inactive
COc1cc2c(Nc3ccc(NC(=O)c4ccccc4)cc3)ncnc2cc1OCCCN1CCOCC1	inactive
N#CC1(c2cccc(C(=O)Nc3cc(Oc4ccc5nc(NC(=O)C6CC6)sc5n4)ccc3F)c2Cl)CC1	17200 nM (active)

Structure (SMILES)	Potency
CCCCN(CCCC)CC(O)c1cc(Cl)cc2c1-c1ccc(Cl)cc1/C2=C/c1ccc(Cl)cc1 (stereo not given)	inactive
COc1cccc2cc(-c3nc(C4CCC(C(=O)O)CC4)n4ncnc(N)c34)[nH]c12 (stereo not given)	1090 nM (active)
Cc1nc(Nc2n[nH]c3c2CN(C(=O)NC(CN(C)C)c2ccccc2)C3(C)C)c2sccc2n1 (stereo not given)	3060 nM (active)
CN[C@@H](C)C(=O)N[C@H]1CN(C(=O)CC(C)C)CC[C@H]2CC[C@@H](C(=O)NC(c3ccccc3)c3ccccc3)N2C1=O	611 nM (active)
COc1cccc2c1C(=O)c1c(O)c3c(c(O)c1C2=O)C[C@@](O)(C(=O)CO)C[C@@H]3O[C@H]1C[C@H](N)[C@H](O[C@@H]2CCCCO2)[C@H](C)O1	685 nM (active)
O=C(c1ccc(F)c(F)c1Nc1ccc(I)cc1F)N1CC(O)([C@@H]2CCCCN2)C1	6110 nM (active)
COc1cc(Nc2ncc(F)c(Nc3ccc4c(n3)N(COP(=O)(O)O)C(=O)C(C)(C)O4)n2)cc(OC)c1OC	5440 nM (active)
CC(C)Oc1ccc2c(=O)c(-c3ccccc3)coc2c1	21700 nM (active)
CCN(CC)CCNC(=O)c1c(C)[nH]c(/C=C2\C(=O)Nc3ccc(F)cc32)c1C	15800 nM (active)
NC(=O)c1ccc2nc(-c3ccc(Oc4ccc(Cl)cc4)cc3)[nH]c2c1	inactive
CC[C@@]1(O)C(=O)OCc2c1cc1n(c2=O)Cc2c-1nc1ccccc1c2/C=N/OC(C)(C)C	43.2 nM (active)
Oc1cn2c(n1)Nc1ccc(Cl)c(Cl)c1C2	inactive
CCc1cccc(CC)c1NC(=O)N1Cc2[nH]nc(NC(=O)c3ccc(N4CCN(C)CC4)cc3)c2C1	inactive
CC[C@@]1(O)C(=O)OCc2c1cc1n(c2=O)Cc2cc3c(CN(C)C)c(O)ccc3nc2-1	544 nM (active)
CN(C)C(CCOc1cccc2ccccc12)c1ccccc1 (stereo not given)	inactive
CCN1CCN(Cc2ccc(Nc3ncc(F)c(-c4cc(F)c5nc(C)n(C(C)C)c5c4)n3)nc2)CC1	inactive
Cc1nc(N)ncc1-c1nc(N2CCOCC2)c2sc(C(C)(C)O)cc2n1	432 nM (active)
CCn1c(-c2nonc2N)nc2c(C#CC(C)(C)O)ncc(OCC3CCCNC3)c21 (stereo not given)	inactive
Cc1ccc(NC(=O)c2ccc(CN3CCN(C)CC3)cc2)cc1Nc1nccc(-c2cccnc2)n1	inactive
C=CC(=O)Nc1cc2c(Nc3ccc(F)c(Cl)c3)ncnc2cc1OCCCN1CCOCC1	24300 nM (active)
